Results from PubChem BioAssay.
The source made the active and inactive calls.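 Rule for the calls: active = Her2 level under about 52% in both replicate screens, with viability over 70% of control (limit read from the data); inconclusive = Her2 under the limit in one screen only, or viability under 70%; inactive = Her2 level above the set limit.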

Tested on: not listed separately
Assay: Her2 expression decrease, cell viability multiplex – SKBR3 breast tumor cells, AlphaScreen, ATP viability, primary screen (AID 461);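 for Her2 level: lower value means less Her2 protein in the cells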;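 for viability: percent of carrier control wells set as 100% viability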
Conditions: SKBR3 Her2 protein level, 18-24 h, measured here: SKBR3 viability, ATP luminescence, at 10 µM

SMILES	viability
CCOc1ccc(N2CC(C(=O)Nc3ccccc3OC)CC2=O)cc1 (stereo not given)	106%
O=C(Cn1ncc2c1-c1ccccc1OC2)N1CCN(c2ccccn2)CC1	91.5%
CC1CN(c2c3c(nc4ncnn24)CCCC3)CC(C)O1 (stereo not given)	89.5%
CCOC(=O)C(CC)n1nc(C)n2c(cc3sccc32)c1=O (stereo not given)	114%
CCOC(=O)CN(C(=O)c1ccccc1)c1ccccc1C	93%
Cc1ccc(-n2ncc3c(N4CCCC(C)C4)ncnc32)c(C)c1 (stereo not given)	104%
CCN1CCN(C(c2cccs2)C(C)NC(=O)c2ccccc2)CC1 (stereo not given)	92%
CC1=C(C(=O)Nc2ccc(F)cc2)C(c2cccc(C)c2)n2nc(CCCO)nc2N1 (stereo not given)	87.5%
Cc1ccc(-c2noc(CN3C(C)CCCC3C)n2)cc1 (stereo not given)	93.5%
CC1CCN(C(=O)CSc2nnc(Cc3cc(=O)[nH]c(=O)[nH]3)n2-c2ccc(Cl)cc2)CC1	92.5%
Cc1ccccc1-c1nc(CN2CCC(C(=O)N3CCC(C(N)=O)CC3)CC2)c(C)o1	108%
COc1ccc(C(=O)c2ccc(OC)c(N)c2)cc1N	119%
O=C(CC1(O)C(=O)Nc2ccccc21)c1ccc2c(c1)OCO2 (stereo not given)	104%
CCOC(=O)c1[nH]c(C)c(C(=O)NC)c1C	92%
CN(C1CCCCC1)S(=O)(=O)c1ccc(S(=O)(=O)N2CCN(CCC#N)CC2)cc1	89.5%
CC1CCCCC1NC(=O)Cn1ncc2ccccc21 (stereo not given)	104%
CCOC(=O)Cn1c(CCC(=O)O)ccc1-c1ccc(F)cc1	99%
CCCc1cc(C(=O)Nc2ccc(C(C)=O)cc2)no1	80.5%
CCOC(=O)CN1C(=O)C(=O)c2cccc(C)c21	80%
CCOc1ccc(NC(=O)C(C)Sc2nnc(C)n2C)cc1 (stereo not given)	92%

SMILES	viability
COc1cccc(CNC(=O)Cn2c(=O)oc3ccccc32)c1OC	110%
Oc1c(C(c2ccccc2)N2CCc3ccccc3C2)sc2ncnn12 (stereo not given)	87.5%
CCSc1nnc(N2C(=O)CC(c3ccsc3)C3=C2CC(C)(C)CC3=O)s1 (stereo not given)	89%
Cc1ccnc2c(N3C(=O)C4C5C=CC(C5)C4(C)C3=O)cccc12 (stereo not given)	98%
CCN(CC)C(=O)c1ccc(CS(=O)(=O)c2ccc(OC)cc2)o1	84.5%
CCCCCn1c(=O)[nH]c2cc(C(=O)NCCCN3CCCCC3)ccc2c1=O	76%
CC(C)c1nccn1S(=O)(=O)c1cc(Cl)ccc1Cl	104%
CCOC(=O)N1CCC(NC(=O)C2CCCN(C(=O)c3cc4sccc4n3C)C2)CC1 (stereo not given)	113%
CCCCNC(=O)Cn1c(=O)n(C)c2ccccc21	105%
Cc1c(C#N)c2ccccc2n1CC(=O)N1CCc2ccccc2C1	102%
O=C(COc1ccc2ccccc2c1)N1CCCC1	101%
CCC(=O)N1CCN(c2nc(-c3ccccc3)c3c(c2C#N)CCCC3)CC1	105%
CC1(C)CC(=O)c2cnc(NC(=O)Cc3ccc(Cl)cc3)nc2C1	71.5%
CCOCCOc1nc2c(c(=O)n(C)c(=O)n2C)n1Cc1ccc(C)cc1	83%
CCN(C(=O)c1cc(Cl)ccc1OC)c1ccccc1	91.5%
Cc1cccc(-n2ncc3c(N(CCO)CCO)ncnc32)c1	97%
N#CCCN1CCN(S(=O)(=O)c2ccc(S(=O)(=O)NC3CCCCC3)cc2)CC1	103%
Cc1c(C)c2ccc(OC3CCCCC3=O)cc2oc1=O (stereo not given)	100%
COc1ccc(-n2c(Cc3cccn3C)nnc2SCC(=O)Nc2ccc(Cl)cc2)cc1	99%
Cc1cc(C(N)=O)c2cc(Br)ccc2n1	95.5%

Biological target: Receptor tyrosine-protein kinase erbB-2 (Homo sapiens) (UniProt P04626)
Assay: as above
Conditions: 18-24 h, at 10 µM, stronger effect = lower value

Receptor tyrosine-protein kinase erbB-2 (Homo sapiens), sequence (P04626 whole entry, looked up): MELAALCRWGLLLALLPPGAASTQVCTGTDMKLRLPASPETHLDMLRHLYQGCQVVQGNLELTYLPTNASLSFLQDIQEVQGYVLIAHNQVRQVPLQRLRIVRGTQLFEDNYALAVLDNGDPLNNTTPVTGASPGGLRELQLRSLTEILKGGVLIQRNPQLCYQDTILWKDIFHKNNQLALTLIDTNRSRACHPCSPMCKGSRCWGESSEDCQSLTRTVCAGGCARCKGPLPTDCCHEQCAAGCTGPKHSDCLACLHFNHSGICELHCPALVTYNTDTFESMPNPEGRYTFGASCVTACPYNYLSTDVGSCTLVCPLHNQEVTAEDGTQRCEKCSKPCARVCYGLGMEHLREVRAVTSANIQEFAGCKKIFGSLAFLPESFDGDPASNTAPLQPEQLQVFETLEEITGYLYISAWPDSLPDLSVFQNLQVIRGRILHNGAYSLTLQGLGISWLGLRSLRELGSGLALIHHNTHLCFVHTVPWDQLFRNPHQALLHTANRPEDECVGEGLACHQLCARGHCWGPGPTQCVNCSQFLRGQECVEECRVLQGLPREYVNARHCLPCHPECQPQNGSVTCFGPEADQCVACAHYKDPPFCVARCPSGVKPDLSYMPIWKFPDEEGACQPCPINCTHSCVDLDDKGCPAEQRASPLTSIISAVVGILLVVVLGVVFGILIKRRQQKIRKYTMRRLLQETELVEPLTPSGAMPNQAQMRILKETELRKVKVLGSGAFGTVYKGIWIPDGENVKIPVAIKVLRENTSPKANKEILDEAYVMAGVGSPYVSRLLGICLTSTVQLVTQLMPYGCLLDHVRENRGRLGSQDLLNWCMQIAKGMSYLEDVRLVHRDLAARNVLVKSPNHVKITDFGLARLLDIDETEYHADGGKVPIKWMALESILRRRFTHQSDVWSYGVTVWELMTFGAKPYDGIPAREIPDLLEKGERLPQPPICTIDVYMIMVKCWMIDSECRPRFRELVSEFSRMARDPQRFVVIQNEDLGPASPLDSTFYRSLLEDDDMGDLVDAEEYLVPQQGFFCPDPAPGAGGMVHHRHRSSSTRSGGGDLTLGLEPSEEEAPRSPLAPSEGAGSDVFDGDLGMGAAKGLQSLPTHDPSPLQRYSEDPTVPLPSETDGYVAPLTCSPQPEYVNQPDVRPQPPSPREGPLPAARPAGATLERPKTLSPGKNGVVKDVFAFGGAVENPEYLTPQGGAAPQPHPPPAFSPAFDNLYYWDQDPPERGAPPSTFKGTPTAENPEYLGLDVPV

SMILES	Her2 level
CCOc1ccc(N2CC(C(=O)Nc3ccccc3OC)CC2=O)cc1 (stereo not given)	98% (inactive)
O=C(Cn1ncc2c1-c1ccccc1OC2)N1CCN(c2ccccn2)CC1	108% (inactive)
CC1CN(c2c3c(nc4ncnn24)CCCC3)CC(C)O1 (stereo not given)	88% (inactive)
CCOC(=O)C(CC)n1nc(C)n2c(cc3sccc32)c1=O (stereo not given)	102% (inactive)
CCOC(=O)CN(C(=O)c1ccccc1)c1ccccc1C	108% (inactive)
Cc1ccc(-n2ncc3c(N4CCCC(C)C4)ncnc32)c(C)c1 (stereo not given)	78.5% (inactive)
CCN1CCN(C(c2cccs2)C(C)NC(=O)c2ccccc2)CC1 (stereo not given)	88% (inactive)
CC1=C(C(=O)Nc2ccc(F)cc2)C(c2cccc(C)c2)n2nc(CCCO)nc2N1 (stereo not given)	91.5% (inactive)
Cc1ccc(-c2noc(CN3C(C)CCCC3C)n2)cc1 (stereo not given)	100% (inactive)
CC1CCN(C(=O)CSc2nnc(Cc3cc(=O)[nH]c(=O)[nH]3)n2-c2ccc(Cl)cc2)CC1	117% (inactive)
Cc1ccccc1-c1nc(CN2CCC(C(=O)N3CCC(C(N)=O)CC3)CC2)c(C)o1	104% (inactive)
COc1ccc(C(=O)c2ccc(OC)c(N)c2)cc1N	86% (inactive)
O=C(CC1(O)C(=O)Nc2ccccc21)c1ccc2c(c1)OCO2 (stereo not given)	93.5% (inactive)
CCOC(=O)c1[nH]c(C)c(C(=O)NC)c1C	112% (inactive)
CN(C1CCCCC1)S(=O)(=O)c1ccc(S(=O)(=O)N2CCN(CCC#N)CC2)cc1	92.5% (inactive)
CC1CCCCC1NC(=O)Cn1ncc2ccccc21 (stereo not given)	104% (inactive)
CCOC(=O)Cn1c(CCC(=O)O)ccc1-c1ccc(F)cc1	101% (inactive)
CCCc1cc(C(=O)Nc2ccc(C(C)=O)cc2)no1	91% (inactive)
CCOC(=O)CN1C(=O)C(=O)c2cccc(C)c21	101% (inactive)
CCOc1ccc(NC(=O)C(C)Sc2nnc(C)n2C)cc1 (stereo not given)	126% (inactive)

SMILES	Her2 level
COc1cccc(CNC(=O)Cn2c(=O)oc3ccccc32)c1OC	99% (inactive)
Oc1c(C(c2ccccc2)N2CCc3ccccc3C2)sc2ncnn12 (stereo not given)	82.5% (inactive)
CCSc1nnc(N2C(=O)CC(c3ccsc3)C3=C2CC(C)(C)CC3=O)s1 (stereo not given)	108% (inactive)
Cc1ccnc2c(N3C(=O)C4C5C=CC(C5)C4(C)C3=O)cccc12 (stereo not given)	102% (inactive)
CCN(CC)C(=O)c1ccc(CS(=O)(=O)c2ccc(OC)cc2)o1	116% (inactive)
CCCCCn1c(=O)[nH]c2cc(C(=O)NCCCN3CCCCC3)ccc2c1=O	74.5% (inactive)
CC(C)c1nccn1S(=O)(=O)c1cc(Cl)ccc1Cl	112% (inactive)
CCOC(=O)N1CCC(NC(=O)C2CCCN(C(=O)c3cc4sccc4n3C)C2)CC1 (stereo not given)	114% (inactive)
CCCCNC(=O)Cn1c(=O)n(C)c2ccccc21	96.5% (inactive)
Cc1c(C#N)c2ccccc2n1CC(=O)N1CCc2ccccc2C1	120% (inactive)
O=C(COc1ccc2ccccc2c1)N1CCCC1	88.5% (inactive)
CCC(=O)N1CCN(c2nc(-c3ccccc3)c3c(c2C#N)CCCC3)CC1	93% (inactive)
CC1(C)CC(=O)c2cnc(NC(=O)Cc3ccc(Cl)cc3)nc2C1	96.5% (inactive)
CCOCCOc1nc2c(c(=O)n(C)c(=O)n2C)n1Cc1ccc(C)cc1	113% (inactive)
CCN(C(=O)c1cc(Cl)ccc1OC)c1ccccc1	110% (inactive)
Cc1cccc(-n2ncc3c(N(CCO)CCO)ncnc32)c1	91.5% (inactive)
N#CCCN1CCN(S(=O)(=O)c2ccc(S(=O)(=O)NC3CCCCC3)cc2)CC1	105% (inactive)
Cc1c(C)c2ccc(OC3CCCCC3=O)cc2oc1=O (stereo not given)	112% (inactive)
COc1ccc(-n2c(Cc3cccn3C)nnc2SCC(=O)Nc2ccc(Cl)cc2)cc1	58% (inactive)
Cc1cc(C(N)=O)c2cc(Br)ccc2n1	95.5% (inactive)
